{"source": "PubChem BioAssay AID588352", "about": "(The Scripps Research Institute Molecular Screening Center, 2011)", "note": "Among all 360,000 compounds or so, about 620 (0.17%) were called active. Shown is part of a subset that was picked to be rich in actives. A number with no mark means an inactive call.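 Rule for the calls: active = inhibition above a per-campaign cutoff, the mean of all compounds plus 3 SD (cut at about 60% in these data); inactive = the rest.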"}
{"biological_target": "Nuclear receptor coactivator 3 (Homo sapiens) (UniProt Q9Y6Q9)", "sequence (Q9Y6Q9 whole entry, looked up, the tested form may be a part)": "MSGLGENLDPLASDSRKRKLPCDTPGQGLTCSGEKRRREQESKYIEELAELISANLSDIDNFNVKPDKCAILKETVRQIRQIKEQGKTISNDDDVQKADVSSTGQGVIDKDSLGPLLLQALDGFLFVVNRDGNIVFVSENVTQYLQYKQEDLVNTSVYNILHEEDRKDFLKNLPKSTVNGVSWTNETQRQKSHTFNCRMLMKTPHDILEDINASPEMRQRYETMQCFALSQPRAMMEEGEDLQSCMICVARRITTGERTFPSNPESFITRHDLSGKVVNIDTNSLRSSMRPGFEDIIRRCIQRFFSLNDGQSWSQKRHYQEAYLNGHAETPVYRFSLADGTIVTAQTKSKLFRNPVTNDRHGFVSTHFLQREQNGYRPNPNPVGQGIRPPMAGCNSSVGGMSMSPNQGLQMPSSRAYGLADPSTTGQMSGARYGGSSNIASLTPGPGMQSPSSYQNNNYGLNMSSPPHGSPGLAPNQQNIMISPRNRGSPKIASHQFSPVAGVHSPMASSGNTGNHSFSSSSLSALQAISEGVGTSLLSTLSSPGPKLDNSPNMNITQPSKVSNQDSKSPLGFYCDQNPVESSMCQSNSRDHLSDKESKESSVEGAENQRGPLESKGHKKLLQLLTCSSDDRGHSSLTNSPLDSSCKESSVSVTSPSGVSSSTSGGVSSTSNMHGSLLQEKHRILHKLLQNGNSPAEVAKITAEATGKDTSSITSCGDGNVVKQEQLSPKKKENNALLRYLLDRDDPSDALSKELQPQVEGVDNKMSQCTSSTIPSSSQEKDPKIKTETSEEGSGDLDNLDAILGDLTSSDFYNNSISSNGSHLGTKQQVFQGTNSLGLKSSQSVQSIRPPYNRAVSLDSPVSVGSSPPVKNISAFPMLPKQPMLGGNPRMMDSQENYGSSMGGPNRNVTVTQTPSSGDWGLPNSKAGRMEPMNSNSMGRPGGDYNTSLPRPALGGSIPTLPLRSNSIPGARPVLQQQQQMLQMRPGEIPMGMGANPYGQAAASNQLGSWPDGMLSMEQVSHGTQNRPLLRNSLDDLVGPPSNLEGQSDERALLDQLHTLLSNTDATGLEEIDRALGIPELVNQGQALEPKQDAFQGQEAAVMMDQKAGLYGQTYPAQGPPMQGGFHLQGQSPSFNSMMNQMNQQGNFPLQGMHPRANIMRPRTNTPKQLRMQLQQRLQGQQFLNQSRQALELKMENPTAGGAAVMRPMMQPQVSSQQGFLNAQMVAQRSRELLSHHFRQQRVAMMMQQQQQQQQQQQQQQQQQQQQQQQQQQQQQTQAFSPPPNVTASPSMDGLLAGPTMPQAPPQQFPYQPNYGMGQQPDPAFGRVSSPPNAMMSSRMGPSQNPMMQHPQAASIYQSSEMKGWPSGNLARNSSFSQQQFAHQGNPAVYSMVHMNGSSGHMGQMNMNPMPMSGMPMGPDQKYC", "assay": "NCOA3 GAL4-fusion reporter inhibition – cell-based, luminescence, primary screen (AID 588352);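 note: 0% = DMSO-treated cells and 100% = gossypol-treated cells at 36 µM; higher means less SRC3-driven luciferase light from the GAL4 reporter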", "settings": "HEK293 GAL4-SRC3 luciferase reporter, at 3.6 µM, stronger effect = higher value"}
{"compound": "O=C(C1=C(O)C(=O)N(CCOCCO)C1c1ccccn1)c1cccs1", "note": "(stereo unspecified)", "inhibition": "3.48%"}
{"compound": "COc1ccc(C(=O)Nc2ccc(C3(C#N)CCCC3)cc2)cc1OC", "inhibition": "-41%"}
{"compound": "CNS(=O)(=O)c1ccc(N2CCCC2=O)c([N+](=O)[O-])c1", "inhibition": "0.16%"}
{"compound": "O=C(NN=Cc1ccccc1O)NN=Cc1ccccc1O", "inhibition": "64.5% (active)"}
{"compound": "Cc1ccc(NC(=O)CCC(=O)N/N=C/c2ccco2)c(C)c1", "inhibition": "16.4%"}
{"compound": "O=S1(=O)CCC(NC(=S)SCc2ccccc2Br)C1", "note": "(stereo unspecified)", "inhibition": "8%"}
{"compound": "O=C(O)CCc1cccnc1", "inhibition": "-1.19%"}
{"compound": "CCOc1cc(C2/C(=C(/O)c3ccc(S(=O)(=O)N4CCCCC4)cc3)C(=O)C(=O)N2CCOC)ccc1O", "note": "(stereo unspecified)", "inhibition": "-17.2%"}
{"compound": "C=CCOc1ccccc1/C=N/NC(=O)Cc1ccccc1", "inhibition": "-4.16%"}
{"compound": "COc1ccc(OCCCCN2CCC(C)CC2)cc1", "inhibition": "-47.3%"}
{"compound": "Cc1nc2ccccc2n1CC(O)c1ccccc1", "note": "(stereo unspecified)", "inhibition": "-14%"}
{"compound": "CCCNC(=O)c1ccc(N2CCC3(CC2)CC(c2ccc(Cl)cc2)=NO3)c([N+](=O)[O-])c1", "inhibition": "0.35%"}
{"compound": "N=c1c2c(-c3ccccc3)c(-c3ccccc3)n(Cc3ccccc3)c2ncn1CCCO", "inhibition": "62.7% (active)"}
{"compound": "FC(F)(F)c1cc(C(F)(F)F)c2ccc(N3CCN(c4ccccc4)CC3)nc2n1", "inhibition": "1.84%"}
{"compound": "Cc1cc(C)c(C2C3=C(Nc4c2c(C)nn4-c2ccccn2)c2ccccc2C3=O)c(C)c1", "note": "(stereo unspecified)", "inhibition": "9.07%"}
{"compound": "CC1(C(=O)O)CCC(C(=O)Nc2ccc(Cl)c(Cl)c2)C1(C)C", "note": "(stereo unspecified)", "inhibition": "7.83%"}
{"compound": "C[C@@H]1CN([C@H](C)CO)C(=O)c2cc(-c3ccc(F)cc3)cnc2O[C@H]1CN(C)C(=O)c1ccc(F)cc1", "inhibition": "-2.15%"}
{"compound": "Cc1nn(CC(=O)NC2CCCCC2)c(=O)c2cccn12", "inhibition": "-10.9%"}
{"compound": "Cc1cc(=O)oc2cc(OCC3CC(c4ccccc4Cl)=NO3)ccc12", "note": "(stereo unspecified)", "inhibition": "-29.1%"}
{"compound": "Cn1sc(=O)c2cc(S(=O)(=O)NC3CC3)ccc21", "inhibition": "3.57%"}
{"compound": "CCCOc1ccc(Cc2c(O)nc(N)[nH]c2=O)cc1C", "inhibition": "1.06%"}
{"compound": "OCCCNc1nccc(-c2cc(Nc3cccc(Cl)c3)ncn2)n1", "inhibition": "90.9% (active)"}
{"compound": "COc1ccc(OC)c(Nc2nc3ccccc3n3cnnc23)c1", "inhibition": "9.44%"}
{"compound": "O=C(O)CCC(=O)Nc1ccc(OCC2CCCO2)cc1", "note": "(stereo unspecified)", "inhibition": "4.7%"}
{"compound": "COc1ccc(CNC(=O)CN2C(=O)c3ccccc3S2(=O)=O)cc1", "inhibition": "0.21%"}
{"compound": "CC(NC(=O)CCCC1CCCCC1)c1ccc(S(N)(=O)=O)cc1", "note": "(stereo unspecified)", "inhibition": "4.7%"}
{"compound": "COc1cccc(/C=C(/CC(=O)Nc2ccc(N3CCOCC3)cc2)c2nc3ccccc3s2)c1", "inhibition": "7.57%"}
{"compound": "C=CC[C@@H](CC(=O)NCCO)C(=O)N[C@H](C)COC(=O)[C@@H](CC=C)CC(=O)OC(C)(C)C", "inhibition": "0.5%"}
{"compound": "CCn1c(NC(=O)c2nn(C)cc2Br)nc2ccccc21", "inhibition": "9.26%"}
{"compound": "O=S(=O)(Nc1n[nH]c(C(F)(F)F)n1)c1ccccc1", "inhibition": "6.01%"}
{"compound": "O=C(Cn1nc([N+](=O)[O-])nc1Br)NC1CCCCC1", "inhibition": "5.25%"}
{"compound": "COc1ccc(C(CNC(=O)c2cccc(S(=O)(=O)Nc3ccc(Br)cc3)c2)N(C)C)cc1", "note": "(stereo unspecified)", "inhibition": "1.78%"}
{"compound": "CC(Sc1nnc(Cc2ccc([N+](=O)[O-])cc2)o1)C(N)=O", "note": "(stereo unspecified)", "inhibition": "-2.53%"}
{"compound": "Cc1nc2c(ncn2-c2ccccc2)c(=O)n1NC(=O)CN1CCCC1", "inhibition": "6.67%"}
{"compound": "COc1cccc2c(C)c(C(=O)O)[nH]c12", "inhibition": "4.08%"}
{"compound": "CC(=O)c1ccc(OC(=O)N2CCOCC2)cc1", "inhibition": "-9.63%"}
{"compound": "O=C(O)C1CCN(C(=O)OCc2ccccc2)CC1", "inhibition": "-70.7%"}
{"compound": "Cc1ccc(OC(=O)c2ccccc2C(=O)OCC(F)(F)C(F)F)cc1", "inhibition": "12%"}
{"compound": "O=C(Nc1ccon1)c1nc[nH]c1C(=O)NCc1ccccc1", "inhibition": "63% (active)"}
{"compound": "COc1ccc(NC(=S)N2N=CCC2c2ccccc2)cc1", "note": "(stereo unspecified)", "inhibition": "-88%"}
{"compound": "CC(C)[C@H](NC(=O)N1CC(=O)Nc2ccccc21)C(=O)N[C@@H](Cc1c[nH]c2ccccc12)C(=O)O", "inhibition": "11.1%"}
{"compound": "Cc1ccccc1/C=C\\c1nc(O)c([N+](=O)[O-])c(=O)[nH]1", "inhibition": "2.28%"}
{"compound": "O=C(OC12CC3CC(CC(C3)C1)C2)c1ccc(NCc2cc(O)ccc2O)cc1", "inhibition": "74.5% (active)"}
{"compound": "O=c1[nH]n2c(=O)c3c([nH]c2c1N=Nc1ccccc1)CCC3", "inhibition": "-2.3%"}
{"compound": "COc1ccc(C(=O)N/N=C2\\CCS(=O)(=O)c3ccc(F)cc32)cc1OC", "inhibition": "5.88%"}
{"compound": "CC[C@H]1CN2CCc3cc(OC)c(OC)cc3[C@@H]2C[C@@H]1C[C@H]1NCCc2cc(OC)c(OC)cc21", "inhibition": "94.6% (active)"}
{"compound": "COc1ccc(S(=O)(=O)NCC(=O)NC2CC2)cc1OC", "inhibition": "-59%"}
{"compound": "O=C(O)C1CCN(C(=O)c2cc(F)cc3c2OCOC3)CC1", "inhibition": "1.17%"}
{"compound": "CCN(CC(=O)Nc1c(F)cccc1F)C(=O)CN1c2cccc3cccc(c23)S1(=O)=O", "inhibition": "-23.2%"}
{"compound": "FC(F)(F)c1cccc(-c2nc(COc3ccc(Cl)cc3Cl)no2)c1", "inhibition": "12.2%"}
{"compound": "Cc1nc(CNS(=O)(=O)c2ccc(Oc3ccccc3)cc2)cs1", "inhibition": "13.4%"}
{"compound": "Cn1cnc(C(F)(F)F)c1-c1ccc([N+](=O)[O-])cc1", "inhibition": "9.14%"}
{"compound": "CC(C)(C)c1ccc(Oc2ccc(N)cc2)cc1", "inhibition": "82.3% (active)"}
{"compound": "O=C(NC(Nc1nc2ccc([N+](=O)[O-])cc2s1)(C(F)(F)F)C(F)(F)F)c1ccccc1", "inhibition": "76.7% (active)"}
{"compound": "Cc1ccc(/C=N/NC(=O)C(NC(=O)c2ccccc2)c2n[nH]c(=O)c3ccccc23)cc1", "note": "(stereo unspecified)", "inhibition": "-30.1%"}
{"compound": "C=CCOC(=O)C1=C[C@@H](c2ccc3c(c2)OCO3)C[C@@H](OCCCCO)O1", "inhibition": "-13.9%"}
{"compound": "COc1ccc(CCNC(=O)CCc2cn(C)c3ccccc23)c(OC)c1", "inhibition": "-10.8%"}
{"compound": "O=C1NC(=Nc2ccc(Cl)cc2)SC1Cc1cccc(Cl)c1Cl", "note": "(stereo unspecified)", "inhibition": "11.5%"}
{"compound": "O=C(N/N=C/c1cccc([N+](=O)[O-])c1)C1CC(=O)N(c2ccc(Br)cc2)C1", "note": "(stereo unspecified)", "inhibition": "-0.6%"}
{"compound": "Cc1ccc(Cn2c(C)c3cnn(CC(=O)NCCN4CCOCC4)c(=O)c3c2C)cc1", "inhibition": "-3.71%"}
{"compound": "CCc1nc2ccc(C(=O)NC3CCN(Cc4ccccc4)CC3)cn2c1N(C)CCN1CCOCC1", "inhibition": "14.3%"}
{"compound": "O=C(Cc1ccc(S(=O)(=O)N2CCOCC2)s1)Nc1ccc(Br)c(C(F)(F)F)c1", "inhibition": "4.75%"}
{"compound": "O=C(O)c1ccccc1C(=O)NC1=NN(c2ccccc2)CC1", "inhibition": "3.76%"}
{"compound": "Cc1ccsc1C(=O)OCC(=O)Nc1cccc(F)c1", "inhibition": "-16.2%"}
{"compound": "CN(C)CC(C)(C)CNC(=O)c1cc(Br)cc(Br)c1O", "inhibition": "-17%"}
{"compound": "Cc1ccc(CC(=O)Nc2ccc(OC(F)F)c(Cl)c2)cc1C", "inhibition": "1.82%"}
{"compound": "CCN(CC)S(=O)(=O)N1CCC(C(=O)NC(C)CCc2ccccc2)CC1", "note": "(stereo unspecified)", "inhibition": "15.5%"}
{"compound": "C=CCN(c1ccc(Cl)cc1)S(=O)(=O)c1cccc(C(=O)OCC(=O)N(C)C)c1", "inhibition": "16.1%"}
{"compound": "Cc1ccc(C)c(S(=O)(=O)N2CC(=O)Nc3ccccc32)c1", "inhibition": "22.6%"}
{"compound": "Cc1cccc(-[n+]2c(-c3cccc(Br)c3)[nH]c3nc4ccccc4nc32)c1", "inhibition": "18.1%"}
{"compound": "Clc1cccc(Cl)c1Cn1nnc(-c2cccs2)n1", "inhibition": "-55.9%"}
{"compound": "COc1c(F)c(F)c(C(=O)O)c(Nc2ccccc2C)c1F", "inhibition": "3.91%"}
{"compound": "O=C(O)CCCn1cc(NC(=O)COc2cccc(Cl)c2)cn1", "inhibition": "19.3%"}
{"compound": "CCCCCN(C(=O)NC(=O)Nc1cccc(C)c1C)S(C)(=O)=O", "inhibition": "-2.15%"}
{"compound": "COc1ccc(-n2c(C)csc2=S)cc1", "inhibition": "-12.6%"}
{"compound": "Cc1cc(=O)oc2c(C(=O)c3ccccc3)c(OCC(N)=O)ccc12", "inhibition": "14.2%"}
{"compound": "COc1ccccc1Cn1c(C)nnc1-c1cnn(C)c1N", "inhibition": "19.6%"}
{"compound": "O=S(=O)(Cc1nnnn1-c1ccc(Br)cc1)c1ccc(F)cc1", "inhibition": "-7.02%"}
{"compound": "Cc1ccc(/C=N/NC(=O)C2=NNC(c3ccccc3)(c3ccccc3)C2)c(O)c1", "inhibition": "65% (active)"}
{"compound": "COCc1cc(=O)n2[nH]c(C)c(-c3ccccc3)c2n1", "inhibition": "3.15%"}
{"compound": "COc1cc(OC)cc(-c2c(-c3cccs3)c3cc(-c4ccc(OC)cc4F)ccc3n2C)c1", "inhibition": "-12.6%"}
{"compound": "CC1CCCCC1NC(=O)c1cc(=O)[nH]c2ccccc12", "note": "(stereo unspecified)", "inhibition": "9.65%"}
{"compound": "C/C(=C\\c1ccccc1)C1NC(=O)c2c(sc3c2CCCC3)N1", "note": "(stereo unspecified)", "inhibition": "21.8%"}
{"compound": "COCc1ccc(C(=O)NC2CC(C)(C)Cc3c2cnn3-c2ccc(C)cc2)o1", "note": "(stereo unspecified)", "inhibition": "16.3%"}
{"compound": "CN(CC(=O)Nc1ccc(C(N)=O)cc1)S(=O)(=O)c1ccc2c(c1)OCCO2", "inhibition": "-5.47%"}
{"compound": "COc1cccc(Nc2nnc(SCC(=O)N3CC(C)OC(C)C3)s2)c1", "note": "(stereo unspecified)", "inhibition": "-8.99%"}
{"compound": "COc1cc(OC)cc(-c2c(-c3ccc(F)cc3)c3cc(-c4ccc5cc[nH]c5c4)ccc3n2C)c1", "inhibition": "7.21%"}
{"compound": "Cc1ccc(S(=O)(=O)Nc2ccccc2CNc2c(C)n(C)n(-c3ccccc3)c2=O)cc1", "inhibition": "22.2%"}
{"compound": "CC(C)OC(=O)c1cc(NC(=O)C2C3CCC(O3)C2C(=O)O)cc(C(=O)OC(C)C)c1", "note": "(stereo unspecified)", "inhibition": "6.46%"}
{"compound": "O=C(CC(O)(C(F)(F)F)C(F)(F)F)Nc1ccc(Cl)c(Cl)c1", "inhibition": "80% (active)"}
{"compound": "CCn1c(/C=N/NC(=O)c2ccc(OC)cc2)nc2ccccc21", "inhibition": "15.7%"}
